Measured values: paper PMC5540273 (PLoS ONE, 2017)

Experiments:
Settings in all cases: concentration: 1 μM, replicates: in singlicate; n = 1
PRKCI = tested on: PRKCI
PRKCQ = tested on: PRKCQ
PRKD1 = tested on: PRKD1
PRKD2 = tested on: PRKD2
PRKD3 = tested on: PRKD3
PRKG1 = tested on: PRKG1
PRKG2 = tested on: PRKG2
PRKR = tested on: T1, PRKR
T1 construct: gene EIF2AK2

PRKX = tested on: PRKX
PRP4 = tested on: PRP4
PYK2 = tested on: T2, PYK2
T2 construct: gene PTK2B

QSK = tested on: QSK
RAF1 = tested on: RAF1
RET = tested on: RET
RIOK1 = tested on: RIOK1
RIOK2 = tested on: RIOK2
RIOK3 = tested on: RIOK3
RIPK1 = tested on: RIPK1
RIPK2 = tested on: RIPK2
RIPK4 = tested on: RIPK4
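Also: KINOMEscan kinase panel screen.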

SMILES | %Inh (PRKCI) | %Inh (PRKCQ) | %Inh (PRKD1) | %Inh (PRKD2) | %Inh (PRKD3) | %Inh (PRKG1) | %Inh (PRKG2) | %Inh (PRKR) | %Inh (PRKX) | %Inh (PRP4) | %Inh (PYK2) | %Inh (QSK) | %Inh (RAF1) | %Inh (RET) | %Inh (RIOK1) | %Inh (RIOK2) | %Inh (RIOK3) | %Inh (RIPK1) | %Inh (RIPK2) | %Inh (RIPK4)
O=C(c1ccc(-c2cc(-c3c[nH]nc3-c3ccccn3)ccn2)cc1)N1CCOCC1 [GW812171] | 15% | 0% | 0% | 17% | 0% | 10% | 0% | 20% | 0% | 0% | 0% | 0% | 9% | 0% | 8% | 0% | 7% | 0% | 1% | 2%
[2H]C([2H])(c1cccc(C(F)(F)F)c1C)n1ccn2c(=O)nc(N3CCOCC3)cc12 [GSK2336394] | 22% | 9% | 17% | 4% | 27% | 0% | 0% | 0% | 14% | 18% | 4% | 0% | 10% | 14% | 23% | 6% | 0% | 0% | 7% | 5%
COc1ccc(CNC(=O)NC2CCN(c3ccnc(Nc4ccc(OC)cc4)n3)C2)cc1 (centres unmarked) [GSK1379727] | 12% | 0% | 0% | 8% | 0% | 0% | 0% | 0% | 11% | 23% | 1% | 0% | 12% | 15% | 8% | 0% | 18% | 50% | 0% | 0%
Cl.Oc1cccc(Nc2ccnc3cc(-c4ccncc4)ccc23)c1 [GW494601] | 22% | 0% | 25% | 29% | 17% | 0% | 1% | 21% | 0% | 34% | 0% | 63% | 22% | 99.9% | 0% | 0% | 0% | 15% | 83% | 47%
Fc1ccc(-c2ncn(CCCN3CCOCC3)c2-c2ccccn2)cc1 [SB-211742] | 100% | 0% | 0% | 31% | 0% | 0% | 1% | 12% | 0% | 44% | 0% | 0% | 29% | 7% | 27% | 0% | 41% | 0% | 0% | 0%
COc1ccc(COc2cc(-n3cnc4ccccc43)sc2C(N)=O)cc1 [GSK1024304] | 0% | 32% | 0% | 24% | 3% | 0% | 0% | 0% | 10% | 11% | 0% | 0% | 4% | 26% | 0% | 80% | 0% | 4% | 0% | 0%
Cc1ccc(NC(=O)c2ccnc(N3CCN(C)CC3)c2)cc1-c1ccc(C(=O)NCC2CC2)cc1 [GW775604] | 0% | 0% | 0% | 2% | 0% | 0% | 0% | 0% | 0% | 0% | 0% | 0% | 10% | 0% | 0% | 0% | 0% | 0% | 0% | 0%
CN(C(=O)c1ccc(-c2cc(-c3c[nH]nc3-c3ccccn3)ccn2)cc1)C1CCOCC1 [GW810083] | 18% | 0% | 10% | 0% | 0% | 0% | 10% | 0% | 0% | 0% | 0% | 0% | 0% | 17% | 54% | 0% | 33% | 0% | 0% | 69%
O=C(NCCNc1ccnc(Nc2ccc(F)cc2)n1)c1cc2ccccc2s1 [GSK1379874] | 0% | 0% | 5% | 0% | 0% | 0% | 0% | 0% | 4% | 49% | 29% | 0% | 10% | 0% | 23% | 0% | 24% | 0% | 0% | 18%
CN(C1=C(c2ccccc2)C(=O)NC1=O)c1ccccc1 [SB-334860] | 33% | 7% | 0% | 14% | 25% | 0% | 16% | 17% | 2% | 0% | 0% | 0% | 18% | 0% | 0% | 4% | 0% | 30% | 44% | 20%
